# Measured values as given in PubChem BioAssay (Tox21).
# Calls of active or inactive are those of the source. A call without a number means that no potency is given here. Unless noted, the call rests on the fitted dose curve; in most records, active means well fitted curve in the direction sought with a large enough effect in the repeat runs; inconclusive means weak or mixed curves; inactive means no such curve, though single readings can be large; an effect the other way counts as inactive or inconclusive.
# Assays:
# [1] = qHTS assay for small molecules that induce genotoxicity in human embryonic kidney cells expressing luciferase-tagged ATAD5 (AID 651632); further: nearly all actives have a fitted effect of over 15% in size; further: potency means the concentration at half of the fitted maximal effect
# Summary of the method: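 Concentration-response screen for ATAD5 upregulation in HEK293T luciferase reporter cells; 16 hr treatment at 37C, then luminescence after 30 min with Amplite at room temperature.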
# [2] = qHTS assay for small molecule disruptors of the mitochondrial membrane potential - cell viability (AID 720634; calls by dose curve;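 further: human HepG2 liver cancer cells; series mostly up to about 83 µM; nearly all actives have a fitted effect of over 20% in size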)
# Summary of the method: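 In this qHTS format, HepG2 cells plated overnight were pinned with compound, incubated 1 hr, and assayed for ATP luminescence with CellTiter-Glo after m-MPI dye addition.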
# [3] = qHTS assay to test for compound auto fluorescence at 535 nm (green) in HepG2 cells (AID 720675)
# [4] = qHTS assay to test for compound auto fluorescence at 535 nm (green) in HEK293 cells (AID 720680)
# [5] = qHTS assay to test for compound auto fluorescence at 535 nm (green) in HEK293 cell free culture (AID 720682)
# Summary of the method: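 Using fluorescein as calibrant, autofluorescence was quantified at 485/535 nm in cell-free DMEM containing 10% FBS after pintool addition of compound or vehicle.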
# [6] = qHTS assay to test for compound auto fluorescence at 460 nm (blue) in HepG2 cells (AID 720687)
# Summary of the method: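 Blue-channel autofluorescence (Ex/Em 405/460 nm, triamterene-equivalent) was measured after 1 hr compound exposure at 37 C, 5% CO2. Cells were HepG2, plated overnight at 37 C in MEM plus 10% FBS.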
# [7] = qHTS assay for identifying genotoxic compounds that show differential cytotoxicity against isogenic chicken DT40 cell lines with known DNA damage response pathways - wild type cell line (AID 743012); further: nearly all actives have a fitted effect of over 60% in size; further: potency means the concentration at half of the fitted maximal effect
# Summary of the method: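 Endpoint: CellTiter-Glo luminescence, 30 min RT. Cells: wild type DT40, 300/well. Exposure: compounds in DMSO, 40 h, 37 C/5% CO2, after ~0.5 h pre-incubation.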
# [8] = qHTS assay for identifying genotoxic compounds that show differential cytotoxicity against isogenic chicken DT40 cell lines with known DNA damage response pathways - Rad54/Ku70 mutant cell line (AID 743015); further: nearly all actives have a fitted effect of over 60% in size; further: potency means the concentration at half of the fitted maximal effect
# [9] = qHTS assay to identify small molecule antagonists of the thyroid receptor (TR) signaling pathway - cell viability counter screen (AID 743064); further: nearly all actives have a fitted effect of over 50% in size; further: potency means the concentration at half of the fitted maximal effect
# Summary of the method: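 Counter screen for cytotoxicity: compound plus T3 (1 nM final) on GH3.TRE-Luc cells, 23.5 h at 37 °C, then fluorescence viability readout with CellTiter-Fluor.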
# [10] = target: Estrogen receptor (Homo sapiens) (UniProt P03372); test: qHTS assay to identify small molecule agonists of the estrogen receptor alpha (ER-alpha) signaling pathway (AID 743075; calls by dose curve;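 further: HEK293 GripTite cells with ER-alpha and UAS-driven beta-lactamase reporter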; further: potency means the concentration at half of the fitted maximal effect)
# Sequence of Estrogen receptor (Homo sapiens) (P03372 whole entry, looked up): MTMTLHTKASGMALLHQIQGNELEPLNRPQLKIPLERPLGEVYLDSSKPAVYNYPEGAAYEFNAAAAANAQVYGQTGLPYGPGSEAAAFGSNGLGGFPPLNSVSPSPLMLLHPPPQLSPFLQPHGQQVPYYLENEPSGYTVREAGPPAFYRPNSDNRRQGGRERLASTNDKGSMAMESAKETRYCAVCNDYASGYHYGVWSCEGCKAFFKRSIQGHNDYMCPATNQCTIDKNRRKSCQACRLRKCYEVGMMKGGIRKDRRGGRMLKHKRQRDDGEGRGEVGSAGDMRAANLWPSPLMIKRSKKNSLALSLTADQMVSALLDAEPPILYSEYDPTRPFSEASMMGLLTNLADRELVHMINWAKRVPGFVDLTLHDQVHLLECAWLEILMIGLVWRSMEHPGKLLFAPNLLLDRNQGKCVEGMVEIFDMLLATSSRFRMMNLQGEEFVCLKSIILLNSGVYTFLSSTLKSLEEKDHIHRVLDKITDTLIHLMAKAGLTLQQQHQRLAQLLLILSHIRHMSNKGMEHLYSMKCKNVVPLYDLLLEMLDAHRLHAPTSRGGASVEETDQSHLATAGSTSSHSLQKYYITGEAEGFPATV
# [11] = qHTS assay to identify small molecule antagonists of the estrogen receptor alpha (ER-alpha) signaling pathway using the BG1 cell line (AID 743080; calls by dose curve;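 further: BG1 cells stimulated with 17beta-estradiol alongside compound; nearly all actives have a fitted effect of over 25% in size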; further: potency means the concentration at half of the fitted maximal effect)
# Summary of the method: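 BG1Luc4E2, endogenous ER-alpha, 4xERE-luc; 5 d charcoal-stripped FBS, phenol red free; 24 h plating; cpd + 17beta-estradiol 21.5 h, 37 C/5% CO2; CellTiter-Fluor viability 30 min, then ONE-Glo luciferase 30 min RT.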
# [12] = target: Aryl hydrocarbon receptor (Homo sapiens) (UniProt P35869); test: qHTS assay to identify small molecule that activate the aryl hydrocarbon receptor (AhR) signaling pathway (AID 743085); further: nearly all actives have a fitted effect of over 15% in size; further: potency means the concentration at half of the fitted maximal effect;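 on activation: HG2L7.5c1 human HepG2 liver cells with stably integrated DRE-driven firefly reporter; series mostly up to about 70 µM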
# Sequence of Aryl hydrocarbon receptor (Homo sapiens) (P35869 whole entry, looked up): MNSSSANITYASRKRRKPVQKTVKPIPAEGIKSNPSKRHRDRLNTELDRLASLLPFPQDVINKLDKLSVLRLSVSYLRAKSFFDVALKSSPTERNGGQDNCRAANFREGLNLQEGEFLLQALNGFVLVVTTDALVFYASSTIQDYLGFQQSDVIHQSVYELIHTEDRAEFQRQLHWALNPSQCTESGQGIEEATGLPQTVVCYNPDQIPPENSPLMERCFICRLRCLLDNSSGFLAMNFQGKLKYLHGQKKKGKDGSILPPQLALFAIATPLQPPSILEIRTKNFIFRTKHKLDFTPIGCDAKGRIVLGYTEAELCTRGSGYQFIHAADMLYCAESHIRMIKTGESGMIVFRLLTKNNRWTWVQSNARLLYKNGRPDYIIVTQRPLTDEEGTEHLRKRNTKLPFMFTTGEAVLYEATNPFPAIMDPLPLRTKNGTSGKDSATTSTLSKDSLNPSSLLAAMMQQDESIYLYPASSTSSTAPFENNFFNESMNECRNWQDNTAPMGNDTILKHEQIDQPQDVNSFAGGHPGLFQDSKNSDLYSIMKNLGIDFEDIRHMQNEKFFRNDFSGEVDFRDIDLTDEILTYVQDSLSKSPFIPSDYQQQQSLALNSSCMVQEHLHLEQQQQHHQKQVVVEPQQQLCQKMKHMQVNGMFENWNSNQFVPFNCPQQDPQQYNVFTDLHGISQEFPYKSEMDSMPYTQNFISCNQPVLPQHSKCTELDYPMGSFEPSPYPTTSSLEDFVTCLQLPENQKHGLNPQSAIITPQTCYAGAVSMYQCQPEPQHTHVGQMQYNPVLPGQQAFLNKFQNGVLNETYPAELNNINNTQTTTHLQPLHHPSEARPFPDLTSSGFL
# Summary of the method: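 Measured in HG2L7.5c1 cells: CellTiter-Fluor signal (30 min incubation, 37C) for viability, then luciferase luminescence (30 min, room temperature). Compound contact time was 24 h at 37C, following a 5 h pre-incubation.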
# [13] = target: Nuclear receptor subfamily 1 group I member 2 (Homo sapiens) (UniProt O75469); test: CYP3A4 induction through human pregnane X receptor (PXR) by small molecules, qHTS assay (AID 1346984); further: nearly all actives have a fitted effect of over 40% in size; further: potency means the concentration at half of the fitted maximal effect
# Summary of the method: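 After 24 h at 37C with compound, DPX-2 cells (HepG2, co-transfected PXR response element and CYP3A4 promoter-luciferase) got 3uM final P450-Glo Luciferin-IPA for 3 h; One-Glo luminescence followed.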
# [14] = qHTS assay to test for compound auto fluorescence at 590 nm (red) in HepG2 cells (AID 720674)
# Summary of the method: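 We screened compounds on adherent HepG2 cells, incubating them for an hour at 37 C in 5% CO2 before reading emission at 590 nm under 540 nm excitation; values reflect equivalence to Rose Bengal sodium fluorescence.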
# [15] = qHTS assay to test for compound auto fluorescence at 590 nm (red) in HepG2 cell free culture (AID 720684)
# Summary of the method: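 Cell-free; medium MEM + 10% FBS; compound or DMSO added by pintool; read Ex 540/Em 590 nm; Rose Bengal sodium as red reference fluorophore.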
# [16] = qHTS assay for identifying genotoxic compounds that show differential cytotoxicity against isogenic chicken DT40 cell lines with known DNA damage response pathways - Rev3 mutant cell line (AID 743014); further: nearly all actives have a fitted effect of over 55% in size; further: potency means the concentration at half of the fitted maximal effect
# [17] = target: Estrogen receptor (Homo sapiens) (UniProt P03372); test: qHTS assay to identify small molecule antagonists of the estrogen receptor alpha (ER-alpha) signaling pathway (AID 743069; active means well fitted curve in the direction sought with a large enough effect in the signal ratio in the repeat runs, not every such curve was filed as active; inconclusive means weak or mixed curves, or effect the other way; inactive means no such curve, though single readings can be large or run the other way; the % refers to the signal ratio)
# Summary of the method: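 Antagonist mode: compounds in DMSO were co-added with 17beta-estradiol to ER-alpha-bla HEK293 cells (2% charcoal-stripped serum) and left 18 h at 37C. Reporter inhibition was measured as FRET fluorescence after 2 h LiveBLAzer substrate at room temperature.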
# [18] = target: Estrogen receptor (Homo sapiens) (UniProt P03372); test: qHTS assay to identify small molecule agonists of the estrogen receptor alpha (ER-alpha) signaling pathway using the BG1 cell line (AID 743079); further: nearly all actives have a fitted effect of over 20% in size; further: potency means the concentration at half of the fitted maximal effect
# [19] = target: Peroxisome proliferator-activated receptor gamma (Homo sapiens) (UniProt P37231); test: qHTS assay to identify small molecule agonists of the peroxisome proliferator-activated receptor gamma (PPARg) signaling pathway (AID 743094; active means well fitted activation curve with a large enough effect in the signal ratio in the repeat runs, not every such curve was filed as active; inconclusive means weak or mixed curves, or effect the other way; inactive means no such curve, though single readings can be large or run the other way; the % refers to the signal ratio)
# Sequence of Peroxisome proliferator-activated receptor gamma (Homo sapiens) (P37231 whole entry, looked up): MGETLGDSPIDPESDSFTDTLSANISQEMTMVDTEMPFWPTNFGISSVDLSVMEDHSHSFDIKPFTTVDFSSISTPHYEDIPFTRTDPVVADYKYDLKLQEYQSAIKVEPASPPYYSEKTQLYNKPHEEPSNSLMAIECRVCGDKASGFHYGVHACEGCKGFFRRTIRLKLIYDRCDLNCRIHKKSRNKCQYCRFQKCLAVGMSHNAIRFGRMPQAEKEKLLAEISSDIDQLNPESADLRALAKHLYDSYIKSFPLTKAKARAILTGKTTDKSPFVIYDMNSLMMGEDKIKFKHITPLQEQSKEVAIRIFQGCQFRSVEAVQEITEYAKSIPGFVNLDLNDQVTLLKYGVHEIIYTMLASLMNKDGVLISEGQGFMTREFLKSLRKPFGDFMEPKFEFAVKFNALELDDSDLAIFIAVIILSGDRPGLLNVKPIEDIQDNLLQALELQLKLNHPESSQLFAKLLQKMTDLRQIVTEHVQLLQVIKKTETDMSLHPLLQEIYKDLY
# Summary of the method: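 Fluorescence-based beta-lactamase readout in HEK293H PPARg UAS-bla cells after 17 h compound exposure (37C) and 1 h B/G FRET substrate incubation at room temperature.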
# [20] = target: Glucocorticoid receptor (Homo sapiens) (UniProt P04150); test: qHTS assay to identify small molecule agonists of the glucocorticoid receptor (GR) signaling pathway (AID 720691; active means well fitted activation curve with a large enough effect in the signal ratio in the repeat runs, not every such curve was filed as active; inconclusive means weak or mixed curves, or effect the other way; inactive means no such curve, though single readings can be large or run the other way; the % refers to the signal ratio)
# Sequence of Glucocorticoid receptor (Homo sapiens) (P04150 whole entry, looked up): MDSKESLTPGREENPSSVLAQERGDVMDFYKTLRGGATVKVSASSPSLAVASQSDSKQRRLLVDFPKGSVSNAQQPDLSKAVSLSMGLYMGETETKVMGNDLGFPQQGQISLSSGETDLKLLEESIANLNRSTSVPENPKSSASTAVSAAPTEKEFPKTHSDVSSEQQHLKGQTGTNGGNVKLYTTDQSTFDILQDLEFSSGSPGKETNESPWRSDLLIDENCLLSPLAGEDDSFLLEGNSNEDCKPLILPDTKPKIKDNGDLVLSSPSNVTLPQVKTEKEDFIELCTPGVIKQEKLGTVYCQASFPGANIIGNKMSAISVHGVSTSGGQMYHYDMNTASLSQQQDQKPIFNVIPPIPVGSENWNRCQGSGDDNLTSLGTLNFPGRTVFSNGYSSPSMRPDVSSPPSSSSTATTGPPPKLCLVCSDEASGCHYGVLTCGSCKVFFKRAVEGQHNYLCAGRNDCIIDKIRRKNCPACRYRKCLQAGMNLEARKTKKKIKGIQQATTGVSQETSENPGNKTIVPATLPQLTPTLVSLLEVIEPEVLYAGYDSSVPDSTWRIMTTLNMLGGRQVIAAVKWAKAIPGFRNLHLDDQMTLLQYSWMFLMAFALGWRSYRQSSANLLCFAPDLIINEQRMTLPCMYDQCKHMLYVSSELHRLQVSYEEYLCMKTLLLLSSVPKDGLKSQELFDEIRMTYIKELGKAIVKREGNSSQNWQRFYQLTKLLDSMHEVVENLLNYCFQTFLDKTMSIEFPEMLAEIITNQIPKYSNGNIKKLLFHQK
# Summary of the method: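 Measures GR pathway activation through a GRE-beta-lactamase reporter stably integrated in HeLa cells, with 18 h compound treatment at 37 C and fluorescence detection using a FRET substrate.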
Structure (SMILES),Potency [1],Potency [2],Potency [3],Potency [4],Potency [5],Potency [6],Potency [7],Potency [8],Potency [9],Potency [10],Potency [11],Potency [12],Potency [13],outcome [14],outcome [15],Potency [16],Potency [17],Potency [18],Potency [19],Potency [20]
COC(COC(N)=O)C1=C(N2CC2)C(=O)C(C)=C(N2CC2)C1=O (centres undefined),inactive,inactive,inactive,inactive,inactive,inactive,4.2 nM (active),4.7 nM (active),841 nM (active),inactive,531 nM (active),29800 nM (active),inactive,,,,,,,
COc1ccc2c3c1O[C@H]1[C@@H](O)C=C[C@H]4[C@@H](C2)NCC[C@@]341,inactive,,inactive,inactive,inactive,inactive,inactive,inactive,inactive,inactive,inactive,inactive,inactive,inactive,inactive,inactive,inactive,inactive,inactive,
CCC1C(C)=NN=C(c2ccc(OC)c(OC)c2)c2cc(OC)c(OC)cc21 (centres undefined),,,inactive,inactive,inactive,inactive,inactive,,inactive,inactive,inactive,inactive,inactive,inactive,inactive,,,inactive,inactive,
CCCCCCCCCC(=O)O[C@H]1CC[C@H]2[C@@H]3CCC4=CC(=O)CC[C@]4(C)[C@H]3CC[C@]12C,inactive,inactive,,inactive,inactive,inactive,inactive,inactive,,10700 nM [inconclusive] (active),inactive,inactive,inactive,inactive,inactive,inactive,inactive,335 nM (active),,inactive
C#CC(C)(O)CC (centres undefined),inactive,,inactive,,inactive,inactive,,inactive,,inactive,inactive,,inactive,inactive,inactive,inactive,inactive,inactive,inactive,inactive
CCCCCCC(=O)O[C@H]1CC[C@H]2[C@@H]3CC[C@H]4CC(=O)C=C(C)[C@]4(C)[C@H]3CC[C@]12C,,inactive,,inactive,,inactive,,inactive,inactive,6740 nM [inconclusive] (active),inactive,inactive,inactive,inactive,inactive,inactive,,2110 nM (active),inactive,inactive
c1cc2c(c(NC3=NCCN3)c1)CCCC2,inactive,inactive,inactive,inactive,inactive,inactive,,,,,,,inactive,inactive,inactive,,,,,inactive
CCNC(C)Cc1cccc(C(F)(F)F)c1 (centres undefined),,inactive,inactive,,inactive,,inactive,,inactive,inactive,inactive,inactive,inactive,inactive,,,inactive,inactive,inactive,inactive
OC(c1ccccc1)(c1ccccc1)C1CN2CCC1CC2 (centres undefined),inactive,,inactive,inactive,inactive,inactive,26600 nM (active),,,inactive,inactive,inactive,inactive,,inactive,,inactive,inactive,inactive,
CCC1(C)CC(=O)NC(=O)C1,inactive,inactive,inactive,inactive,,inactive,inactive,inactive,inactive,inactive,,inactive,inactive,inactive,inactive,inactive,inactive,inactive,,inactive
C=CCN(C1=NCCN1)c1c(Cl)cccc1Cl,inactive,inactive,inactive,inactive,inactive,inactive,inactive,inactive,inactive,inactive,inactive,inactive,inactive,inactive,,inactive,inactive,11900 nM (active),,inactive
Oc1c(Cl)cc(Cl)cc1Cl,,,inactive,inactive,inactive,inactive,,,,,,,,,,,,,,
NC1=NC(=O)N2CC12 (centres undefined),inactive,inactive,inactive,inactive,,,inactive,,inactive,inactive,inactive,inactive,inactive,inactive,inactive,inactive,inactive,inactive,,
CC(C)(O)[C@@H]1[C@H]2OC(=O)[C@@H]1[C@]1(O)C[C@H]3O[C@]34C(=O)O[C@H]2[C@]14C,inactive,inactive,inactive,inactive,,inactive,,inactive,inactive,,,,inactive,inactive,inactive,inactive,,,,
COc1ccc2c3c1O[C@H]1C(=O)CC[C@H]4[C@@H](C2)N(C)CC[C@]314,inactive,,,inactive,,,,inactive,inactive,inactive,,inactive,,inactive,inactive,inactive,inactive,inactive,inactive,
C[C@]12CC[C@H]3[C@@H](CCC4=C(Cl)C(=O)CC[C@@]43C)[C@@H]1CC[C@@H]2O,inactive,inactive,inactive,inactive,inactive,inactive,,23700 nM (active),inactive,2680 nM [inconclusive] (active),,inactive,inactive,inactive,inactive,9440 nM (active),,1500 nM (active),inactive,

Structure (SMILES),Potency [1],Potency [2],Potency [3],Potency [4],Potency [5],Potency [6],Potency [7],Potency [8],Potency [9],Potency [10],Potency [11],Potency [12],Potency [13],outcome [14],outcome [15],Potency [16],Potency [17],Potency [18],Potency [19],Potency [20]
C#CCN1CC(=O)N(COC(=O)C2C(C=C(C)C)C2(C)C)C1=O (centres undefined),inactive,inactive,inactive,,,inactive,inactive,,inactive,inactive,inactive,inactive,,inactive,inactive,inactive,inactive,inactive,inactive,inactive
CC(=O)OC1CN2CCC1CC2 (centres undefined),,inactive,inactive,inactive,,inactive,inactive,inactive,inactive,inactive,inactive,inactive,,inactive,inactive,inactive,inactive,inactive,,inactive
CCC/C=C/C=C/C(=O)O[C@H]1/C(=C/C(=O)OC)C[C@H]2C[C@H]([C@@H](C)O)OC(=O)C[C@H](O)C[C@@H]3C[C@H](OC(C)=O)C(C)(C)[C@](O)(C[C@@H]4C/C(=C/C(=O)OC)C[C@H](/C=C/C(C)(C)[C@]1(O)O2)O4)O3,4.7 nM (active),inactive,inactive,inactive,inactive,inactive,3.8 nM (active),4.2 nM (active),10600 nM (active),,inactive,inactive,,,inactive,3.8 nM (active),inactive,,inactive,
CN(C)[C@H](Cc1ccccc1)c1ccccc1,inactive,inactive,,inactive,inactive,inactive,inactive,,inactive,inactive,inactive,inactive,,inactive,inactive,inactive,inactive,inactive,inactive,inactive
COC1=CC=C2[C@H]3Cc4ccc(OC)c5c4[C@@]2(CCN3C)[C@H]1O5,inactive,inactive,inactive,inactive,inactive,inactive,inactive,inactive,inactive,inactive,inactive,inactive,,inactive,inactive,inactive,inactive,inactive,inactive,inactive
C[N+]1([O-])[C@@H]2CC(OC(=O)[C@H](CO)c3ccccc3)C[C@H]1[C@@H]1O[C@@H]12 (some centres undefined),inactive,inactive,inactive,,inactive,inactive,,inactive,inactive,inactive,inactive,inactive,inactive,,inactive,inactive,inactive,inactive,inactive,
CCC(C)(S(=O)(=O)CC)S(=O)(=O)CC,,,inactive,inactive,inactive,inactive,,inactive,inactive,inactive,inactive,inactive,inactive,inactive,inactive,inactive,inactive,inactive,inactive,
O=C(C[C@@H]1NCCC[C@H]1O)Cn1cnc2cc(Br)c(Cl)cc2c1=O,inactive,,inactive,,inactive,inactive,inactive,inactive,,inactive,inactive,,,inactive,inactive,inactive,inactive,inactive,,inactive
C[N+]1(C)CCCCC1COC(=O)C(O)(c1ccccc1)c1ccccc1 (centres undefined),,inactive,inactive,inactive,inactive,inactive,,inactive,,,,inactive,inactive,inactive,inactive,,,,,inactive
CCON=O,inactive,,inactive,inactive,inactive,,inactive,inactive,inactive,inactive,inactive,inactive,inactive,inactive,inactive,inactive,inactive,,inactive,
C[C@]12CC[C@H]3[C@@H](CCC4=C(O)C(=O)CC[C@@H]43)[C@@H]1CC[C@@H]2OC(=O)CCC1CCCC1,inactive,,inactive,,inactive,inactive,inactive,inactive,inactive,952 nM [inconclusive] (active),inactive,,,inactive,,inactive,,119 nM (active),inactive,inactive
CCC1(c2ccccc2)C(=O)NC(=O)N(C(=O)c2ccccc2)C1=O (centres undefined),inactive,inactive,inactive,inactive,inactive,,inactive,,inactive,,,inactive,28200 nM (active),inactive,inactive,inactive,,,inactive,inactive
CC[N+](C)(CC)CCOC(=O)C(O)(c1ccccc1)c1ccccc1,inactive,inactive,,inactive,inactive,inactive,inactive,inactive,inactive,inactive,inactive,inactive,,inactive,,inactive,inactive,inactive,inactive,inactive
CCC(=O)O[C@@](Cc1ccccc1)(c1ccccc1)[C@@H](C)CN(C)C,,inactive,inactive,inactive,inactive,inactive,inactive,inactive,,,,,inactive,inactive,inactive,inactive,,,,
CCOc1ccc2c3c1O[C@H]1[C@@H](O)C=C[C@H]4[C@@H](C2)N(C)CC[C@@]341,inactive,inactive,,inactive,inactive,inactive,inactive,inactive,,inactive,inactive,,7940 nM (active),inactive,,,inactive,inactive,inactive,
